PubChem BioAssay AID2535 (National Center for Advancing Translational Sciences (NCATS), 2010)
The source made the active and inactive calls. Calls come from the whole dose curve; as a rule, active = well fitted curve in the direction sought with a large enough effect; inconclusive = small, poorly fitted or top-dose-only effect, or effect the other way, or another doubt; inactive = no such curve, though single readings can be large or run the other way.

These molecules were tested against Pyruvate kinase PKLR (Homo sapiens) (UniProt P30613) (assay: Secondary Concentration-Response Assay for Activators of Human Liver Pyruvate Kinase: for Probe SAR). Details: purified hPK-L, ATP production, Kinase-Glo luminescence; series mostly up to 58.3 µM.
Text: NIH Chemical Genomics Center [NCGC]
Matthew G. Vander Heiden, M.D., Ph.D. [Harvard Medical School, 77 Avenue Louis Pasteur, Boston, MA 02115]
Human pyruvate kinase liver (hPK-L) enzyme was supplied as a highly purified (>95% pure) preparation from Harvard Medical School and assayed for its ability to generate ATP from ADP using phosphoenolpyruvate (PEP) as a substrate. ATP generation was detected in a coupled reaction by luciferase-mediated luminescence, an ATP-dependent process. Pyruvate kinase substrates, PEP and ADP, were present in the assay at Km and approximately 10-fold below Km respectively. The enzyme was assayed at an intermediate level of activity to screen for both inhibitors and activators.
NCGC Assay Protocol Summary for L-isoform:
Three uL of substrate mix (at r.t.) in assay buffer (50 mM Imidazole pH7.2, 50 mM KCl, 7 mM MgCl2, 0.01% Tween 20, 0.05% BSA) was dispensed into white solid bottom 1,536 well microtiter plates so that the final concentrations of substrates in the assay were 0.1 mM ADP and 0.5 mM PEP. 23 nL of compound were delivered by a pin tool and 1 uL of enzyme mix (final concentration of 0.1 nM) in assay buffer (4 degree Celsius) was added. Plates were incubated at room temperature for 1 hour. Two uL of detection mix (Kinase-Glo, Promega; at 4 degree Celsius protected from light) was added and luminescence read by a ViewLux (Perkin Elmer) at 1 second exposure/plate. Data were normalized to the uninhibited (row 31). Additionally, a no enzyme and 5-fold enzyme control was dispensed in row 32, split equally between the two conditions.

Sequence of Pyruvate kinase PKLR (Homo sapiens) (P30613 whole entry, looked up): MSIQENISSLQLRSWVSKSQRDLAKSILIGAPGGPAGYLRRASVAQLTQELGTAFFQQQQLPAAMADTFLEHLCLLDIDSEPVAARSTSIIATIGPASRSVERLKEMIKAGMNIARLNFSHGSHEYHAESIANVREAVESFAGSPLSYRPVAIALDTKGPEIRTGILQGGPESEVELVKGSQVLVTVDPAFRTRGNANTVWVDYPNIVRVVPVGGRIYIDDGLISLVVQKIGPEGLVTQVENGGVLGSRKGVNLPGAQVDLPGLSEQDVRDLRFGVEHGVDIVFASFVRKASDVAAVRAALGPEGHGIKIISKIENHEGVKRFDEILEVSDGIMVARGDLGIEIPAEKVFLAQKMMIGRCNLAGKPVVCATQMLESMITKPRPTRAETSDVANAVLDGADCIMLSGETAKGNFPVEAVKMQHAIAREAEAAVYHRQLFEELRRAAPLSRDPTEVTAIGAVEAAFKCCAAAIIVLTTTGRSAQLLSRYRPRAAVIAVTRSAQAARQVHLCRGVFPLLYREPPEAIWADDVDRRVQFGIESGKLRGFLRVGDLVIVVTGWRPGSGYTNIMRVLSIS

outcome, inactive:
CC(=O)N1CCCc2cc(S(=O)(=O)Nc3ccc(C)c(C)c3)ccc21
O=C1c2ccccc2C(=O)N1Cc1ccccn1
O=C1c2ccccc2C(=O)N1c1ccccn1
O=C1c2ccccc2C(=O)N1c1cccc(Cl)c1
Cc1ccc(NS(=O)(=O)c2ccc3c(c2)CCC(=O)N3)cc1
CC(=O)Nc1ccc(S(=O)(=O)Nc2ccc(C)c(C)c2)cc1
Cc1ccc(NS(=O)(=O)c2cc3c(cc2Cl)CCC(=O)N3)cc1Cl
Cc1ccc(NS(=O)(=O)c2ccc3c(c2)CCCC(=O)N3)cc1C
CNc1cccc(S(=O)(=O)N2CCCN(S(=O)(=O)c3ccc4c(c3)OCCO4)CC2)c1
O=C1CCc2cc(S(=O)(=O)Nc3cccc(-c4ccccc4)c3)ccc2N1
Cc1cccc(NS(=O)(=O)c2ccc3c(c2)CCC(=O)N3)c1
Cc1ccc(NS(=O)(=O)c2cc3c(cc2C)OCC(=O)N3)cc1C
Cc1ccc2nc(-c3ccc(C)o3)c(Nc3ccccc3)n2c1
Cc1ccc(NS(=O)(=O)c2ccc(N3CCCC3=O)cc2)cc1C
Cc1ccc(NS(=O)(=O)c2cc3c(cc2Cl)CCC(=O)N3)cc1C
Cc1ccc(NS(=O)(=O)c2ccc(Cl)cc2)cc1C
Cc1ccc(NS(=O)(=O)c2ccc3c(c2)oc(=O)n3C)cc1C
O=C1c2ccccc2C(=O)N1c1cccc(=O)[nH]1
Cc1ccc(NS(=O)(=O)c2ccc3c(c2)CCC(=O)N3)cc1Cl
CN(C)c1cccc(S(=O)(=O)N2CCN(S(=O)(=O)c3ccc4c(c3)OCCO4)CC2)c1
Cc1c(Cl)cccc1NS(=O)(=O)c1cc2c(cc1F)NC(=O)CC2
COc1ccc(Nc2c(-c3ccc(C)o3)nc3ccccn23)cc1
COc1ccc(-c2nc3cccc(C)n3c2Nc2ccc(C)cc2)cc1
O=C1CCc2cc(S(=O)(=O)Nc3ccc(Cl)c(Cl)c3)c(F)cc2N1
CSc1cc2c(s1)c1cnn(Cc3cccc(N)c3)c(=O)c1n2C
O=C1c2ccccc2C(=O)N1c1cccc2cnccc12
CN(C)c1cccc(S(=O)(=O)N2CCCN(S(=O)(=O)c3ccc4c(c3)OCCO4)CC2)c1
Cc1ccc(C)c(OC2=NS(=O)(=O)c3ccccc32)c1
Cc1ccc(Cl)cc1NS(=O)(=O)c1cc2c(cc1F)NC(=O)CC2
O=C1CCc2cc(S(=O)(=O)Nc3cccc(F)c3)ccc2N1
Cc1ccc(Cl)cc1NS(=O)(=O)c1cc2c(cc1Cl)CCC(=O)N2
O=C1c2ccccc2C(=O)N1Cc1ccncc1
Cc1ccc(Nc2c(-c3ccsc3)nc3cccc(C)n23)cc1
O=C1CCc2cc(S(=O)(=O)Nc3cccnc3)ccc2N1
Cc1ccc2nc(-c3cccs3)c(Nc3ccccc3)n2c1
Cc1cc2c(s1)c1cnn(Cc3ccccc3F)c(=O)c1n2C
Cc1ccc(Nc2c(-c3ccc(C)o3)nc3ccccn23)cc1
O=C1CCc2cc(S(=O)(=O)Nc3cc(F)cc(Cl)c3)c(F)cc2N1
Cc1ccc(-c2nc3ccc(Cl)cn3c2Nc2ccccc2)o1
Cc1ccc(NS(=O)(=O)c2ccc3[nH]c(=O)[nH]c3c2)cc1C
